Mot1-301 SUMO – inhibitors of SUMOylation pathway: yeast Mot1-301 growth rescue; growth rescue, % at 18.8 µM; AID 2716; S. cerevisiae Mot1-301 growth rescue, ATP luminescence, 38.5C; percent above DMSO median, 100 means doubled; 320,000 tested, 1% active;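 active means every valid replicate shows activation above 250% relative to neutral control wells; inactive means the rest, any valid replicate at or below 250%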
PHOSPHO1 block – blocks human PHOSPHO1 phosphatase activity; Q8TCT1; recombinant PHOSPHO1, absorbance phosphatase assay; inhibition, % at 13.3 µM; 290,000 tested, 1.1% active; AID 1565; in the data active means inhibition above about 60%
Target sequence (Q8TCT1 whole entry, looked up): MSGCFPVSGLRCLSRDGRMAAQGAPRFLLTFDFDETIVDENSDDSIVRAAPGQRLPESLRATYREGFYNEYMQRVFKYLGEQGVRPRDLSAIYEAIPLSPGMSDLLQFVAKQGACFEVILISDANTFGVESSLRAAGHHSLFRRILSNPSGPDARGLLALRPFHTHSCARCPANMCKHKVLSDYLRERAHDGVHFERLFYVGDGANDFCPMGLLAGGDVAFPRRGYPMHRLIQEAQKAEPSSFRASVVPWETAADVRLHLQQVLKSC
p-CIP stab down – p/CIP protein destabilization; decrease of EGFP signal, % at 10 µM; F442A p/CIP-EGFP cells, EGFP fluorescence, 16 h; 290,000 tested, 0.01% active; Q05BA5;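 active means EGFP signal decrease of at least 30% at 10 µM or well 3 SD below plate mean, unless failing retest; inactive means the rest, including hits failing retest or dose response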
HDAC3 inh – human HDAC3 inhibition | O15379 | recombinant HDAC3, fluorogenic peptide/trypsin coupled, fluorescence | inhibition, % at 8.3 µM | 320,000 tested, 0.15% active | AID 2718; in the data active means inhibition above about 26%, passing the limit was not always enough; inconclusive means no clear call, values can overlap the other calls
GASC-1 inh – inhibitors of human GASC-1 (JMJD2C) demethylase; inhibition, % at 2.35 µM; Q9H3R0; AID 2099; 330,000 tested, 0.069% active; GST-JMJD2C(1-420) H3K9me3 demethylation, DELFIA europium;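 active means more than half of a compound's replicate wells show inhibition beyond 50%, single wells judged on their own value; inconclusive means some, but no more than half, of replicates pass 50% inhibition; inactive means no replicate passes 50% inhibition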;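 further: signal counts dimethyl H3K9 product captured on neutravidin plate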
PvdQ acylase – P. aeruginosa PvdQ acylase inhibition. purified PvdQ acylase, fluorescence plate reader. inhibition, % at 10 µM. 340,000 tested, 0.063% active; in the data active means inhibition above about 30%, passing the limit was not always enough; inconclusive means no clear call, values can overlap the other calls
Hits are given with their value; . = inactive; ? = inconclusive; / = no result given. This is a sample that favours compounds with a hit; in the whole collection about 2.2% have one here.

SMILES	Mot1-301 SUMO	PHOSPHO1 block	p-CIP stab down	HDAC3 inh	GASC-1 inh	PvdQ acylase
COc1cc2[nH]c(=O)c(C(=O)NCc3ccc(F)cc3)c(O)c2cc1OC	.	.	.	.	.	.
COc1cc(C(=O)Nc2cc(C(F)(F)F)ccc2N2CCOCC2)ccc1OCC(=O)N1CCOCC1	.	/	/	.	.	.
CC(=O)c1ccc(NCC(=O)N2CCN(c3ccccc3)CC2)cc1	.	98	.	.	.	.
Oc1c(C=Nc2ccccc2Cl)[nH]c2ccccc12	.	63	.	.	.	.
Cc1cccc(C(=O)Nc2ccc(C(=O)Nc3ccc(O)cc3)cc2)c1	.	62.4	.	.	.	.
O=C(Oc1oc(-c2ccco2)nc1C=Nc1ccccc1)c1ccoc1	.	.	.	90.0	.	.
CCC(=O)n1nc(-c2ccc(Cl)cc2)nc1SC	.	.	.	.	.	.
COCC(=O)Nc1cc(Cl)c(OC)cc1OC	/	.	.	.	.	.
Cc1ccc(C)c(N(C(=O)c2ccco2)C(C(=O)NC2CCCC2)c2ccco2)c1 (centres undefined)	.	.	.	.	.	.
CN(CC(=O)Nc1ccc2c(c1)OCCO2)Cc1nc2ccccc2c(=O)[nH]1	.	/	/	.	.	.
CN(C(=O)COC(=O)C1(C)CC1(Cl)Cl)c1c(N)n(Cc2ccccc2)c(=O)[nH]c1=O (centres undefined)	.	/	/	.	.	.
COc1ccc(N(CC(=O)Nc2ccc(C)c(C)c2)S(=O)(=O)c2c(C)noc2C)cc1	.	.	.	.	.	.
O=C1CCC(C(=O)N(Cc2cccs2)C2(C(=O)NC3CCCCC3)CCCCC2)N1 (centres undefined)	.	.	.	.	.	.
COC(=O)CC(=O)CSc1nc2c(cc1C#N)CCC2	.	.	.	.	.	.
CCCCN1C(=O)C(=O)N(CC(=O)N2N=C3/C(=C/c4ccco4)CCCC3C2c2ccco2)C1=O (centres undefined)	.	62.2	.	.	.	.
O=S(=O)(c1cccc(F)c1)N1CCc2sccc2C1c1ccc(OC(F)(F)F)cc1 (centres undefined)	.	.	.	.	.	.
Cc1ccc(NC(=O)c2noc(C(C)C)c2[N+](=O)[O-])cc1	.	.	.	.	.	.
O=C(c1ccc(Cl)cc1)N1CCCC(C(=O)N2CCc3ccccc3C2)C1 (centres undefined)	.	60	.	.	.	.
CCc1ccccc1NC(=S)Nn1cnnc1	.	61	.	.	.	.
CCc1nnc(NC(=O)CSc2nnc(COc3ccccc3C)o2)s1	.	97	.	.	.	.
S=C1NCCOCCOCCNC(=S)N2CCOCCOCCN1CCOCCOCC2	.	.	.	.	.	.
COc1ccccc1OCCCCn1ncc2ccc(OC)c(OC)c2c1=O	.	.	.	.	.	.
Cc1ccc(N=Cc2nc(-c3ccco3)oc2O)cc1	.	.	.	.	.	.
CC1CCN(CC(=O)NC(=O)NCc2ccccc2)CC1	331.5	.	.	.	.	.
CCN(CC)S(=O)(=O)c1cccc(-c2nnc(SCC(=O)c3cc(C)n(C)c3C)o2)c1	.	80	.	.	.	.
SMILES	Mot1-301 SUMO	PHOSPHO1 block	p-CIP stab down	HDAC3 inh	GASC-1 inh	PvdQ acylase
Cc1nnc(N/N=C\c2ccc(-c3ccccc3[N+](=O)[O-])o2)n1N	.	.	.	.	54.7	.
CC(=O)Nc1ccc(NC(=O)c2c(C)c(-c3ccccc3)nc3ccccc23)cc1	.	/	/	.	.	.
O=Cc1ccc(OC(=O)CCCCC(=O)Oc2ccc(C=O)cc2)cc1	.	.	.	.	.	.
CC1CCCN(C(=O)C2CCN(c3nc(-c4ccccc4)nc4c3CCC4)CC2)C1 (centres undefined)	.	65.8	.	.	.	.
COc1cccc2c1Oc1ncccc1N(C(=O)CCC(=O)NCc1cccc(C)c1)C2	.	.	.	.	.	.
O=C(CCc1ccccc1O)N/N=C/c1ccc(Sc2cccc3cccnc23)o1	.	98	.	.	.	.
Cc1cc(S(=O)(=O)N2CCC3(CC2)OCCN3S(=O)(=O)c2cccs2)ccc1F	.	/	/	.	.	.
N#CC1=C(N)Oc2cc3ccccc3cc2C1c1cccs1 (centres undefined)	.	62.2	.	.	.	.

Screens: PubChem, several laboratories
